The target in the assay is AMP-activated protein kinase, AMPK (Homo sapiens) (UniProt P54646+O43741+P54619+Q9UGJ0+Q9Y478+Q13131+Q9UGI9). Nature of the assay: AMP-dependent Kinase enzyme assay. An in vitro enzyme assay that detects ADP turnover that is directly proportional to AMPK activity. This uses naive AMPK that is activated during the assay with MK-8722. To be noted: 30 µM. It is filed as functional. On the set-up: scale not given: direction of the effect not stated beside the values.
As to `CC(O)CN1CCN(Cc2coc(-c3ccccc3)n2)CC1` (centres undefined), the Percent Effect was -7.2%.
With `CC(C)Oc1cccc(F)c1C(C(=O)O)N1CCCC1` (centres undefined), the Percent Effect was found to be 8.59%.
Under `Cn1ccc(N2CCCC(NC(=O)c3ccsc3)C2=O)n1` (centres undefined) stands -4.2%; under `CCC1(CC)CC(=O)N(CC(O)c2ccc(F)cc2)C1=O` (centres undefined), 8.69%.
The same measure for `CC1(C)CN(Cc2ccncc2)CCS1(=O)=O`: -9.12%.
For `O=C(NCc1ccc(-n2cncn2)nc1)c1cnccn1`, the Percent Effect was -5.91%.
`CN1CCC(Nc2ccc(F)cc2OCC(F)(F)F)C1=O` (centres undefined): the Percent Effect was -16.7%.
For the compound `Cc1cnn(C2CCCN(C(=O)c3cc[nH]n3)C2)c1` (centres undefined), the Percent Effect is -0.778%.
Consider `CC(C)CCN(C(=O)Nc1cccc(C(=O)N(C)C)c1)C1CC1`, for which the Percent Effect is -4.54%.
Under `CS(=O)(=O)c1ccc(CN2C[C@H]3CC[C@@H]2CN(c2ncccn2)C3)cc1` stands 9.64%.
As to `CC(C)[C@@H]1CN(C(=O)CCc2ccc(F)cc2)C[C@H]1C(=O)O`, the Percent Effect is -1.24%.
As for `CC1(C)OC(=O)N(CC(=O)N2CCC(c3ccccc3Cl)C2)C1=O` (centres undefined), the Percent Effect came to 8.7%.
As for `C[C@H](O)c1cnn(-c2ccccc2)c1`, the Percent Effect amounted to 3.7%.
Under `Cc1noc(-c2ccc(N(C)Cc3nccs3)nc2)n1` stands 5.7%; under `Cn1cccc1C(=O)NCc1ccnc(C2CCCOC2)n1` (centres undefined), 6.83%; under `NC(=O)CCC1CCCN(Cc2cnc(N3CCCCC3)nc2)C1` (centres undefined), 7.08%.
Under `CCc1noc(CN2CCN(C(=O)OC(C)(C)C)C(C)C2)n1` (centres undefined) stands 6.06%; under `CC(C)c1cc(NC(=O)Cn2ccc(=O)c3ccccc32)[nH]n1`, 4.99%; under `COC(=O)CSCc1nc(-c2ccc(Cl)cc2)no1`, -4.75%.
Under `Cc1nc(C2CCCNC2)cc(N2CCc3nc(N)sc3C2)n1` (centres undefined) stands 3.73%; under `CCc1nnc(CS(=O)(=O)c2ccc(C)c(C)c2)n1C`, 9.9%; under `COC1CCN(c2ccc(F)cc2CN(C)C(C)C(N)=O)CC1` (centres undefined), 8.56%.
`OCc1csc(N2C[C@@H](CN3CCCCCC3)[C@@H](CO)C2)n1`: the Percent Effect was -3.32%.
Under `O=C(NCc1ccco1)N1CCC(n2cc(-c3ccccn3)nn2)CC1` stands 0.674%.
The same measure for `Cc1ccc(N2CCC(CCN3CCCC3=O)CC2)nn1`: -7.57%; for `NC(=O)c1csc(N2C[C@@H](CN3CCCCC3)[C@@H](CO)C2)n1`: -3.06%; for `CC(C)c1cc(NCc2csc(N(C)C)n2)nc(N)n1`: -10.6%.
With `CN(C(=O)c1ccc(C#N)cc1)c1nnc(C2CCOC2)s1` (centres undefined), the Percent Effect came to 11.3%.
Under `O=S(=O)(NCCCn1cncn1)c1ccc2c(c1)OCCO2` stands 8.28%; under `O=c1c(CN2CCCCC2)coc2ccc(Cl)cc12`, -4.07%.
For `CN(CCCOc1ccccc1Cl)C(=O)CN1C[C@@H]2CC[C@H](CC1=O)N2`, the Percent Effect amounted to 10.1%.
The same measure for `N#Cc1ccc(CN(CCF)Cc2cccc(F)c2)cc1`: -7.25%; for `OC1CCCN(Cc2cn(CC3CCN(C4CCSCC4)CC3)nn2)C1` (centres undefined): 8.15%; for `CN(C)c1cc(CNC(=O)C2COc3ccccc3O2)ccn1` (centres undefined): 0.412%.
As to `N#Cc1ccc(Cl)cc1NCC1CC1`, the Percent Effect was found to be 5.1%.
Under `Cc1cc(CN(C)C(=O)c2cc(COc3ccccc3)[nH]n2)n[nH]1` stands 1.22%; under `COC(=O)C1CN(Cc2ccn(-c3ccc(F)cc3)n2)CCO1` (centres undefined), -6.99%; under `CN(C)c1ccccc1C(=O)N1CCCC(c2cccc(C(=O)O)c2)C1` (centres undefined), 2.89%.
For `COc1cc(F)ccc1NC(=O)NCCNC(=O)OC(C)(C)C`, the Percent Effect was -6.81%.

For the origin of these results see ChEMBL document CHEMBL3988442, “University of Dundee, Small-Polar-MMV Screening Library” (2021).
